Laboratory results published in the supplement of paper PMC10849652.
The full data set covers some 8,800 targets. This sample favours those with a hit. About 0.5% of all pairs of compound and target were hits.

Columns and labels:
Experiment in all cases: log2 fold change, soluble protein after heating vs DMSO (PISA); higher = thermal stabilisation; K562 lysate, 10 uM; active = over 0.2 and 3.5 SD of the protein, either way, in both replicates (recomputed)
[1] = compound: CN1CC[C@H](c2c(O)cc(O)c3c(=O)cc(-c4ccccc4Cl)oc23)[C@H](O)C1 [alvocidib]
Summary of the method: (§1)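 Thermal stability, expressed as log-two fold change relative to solvent controls, is given from duplicates. Crude K562 extract in PBS pH 7.4 with 1 mM MgCl2, at 1 mg/mL protein, was treated with 10 μM compound for 30 min and heated in aliquots for 3 min across 48°C-58°C. After pooling, adjustment to 0.5% NP-40 at 4°C and centrifugation at 21,000xg for 90 min, supernatant protein was measured by TMTpro 16plex LC-MS/MS with channel sums equalised.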

[2] = compound: CN1CCc2c(c3ccccc3n2Cc2ccc(C(=O)NO)cc2)C1 [Tubastatin A]
Summary of the method: as §1

[3] = compound: CNC(=O)C1=CC=CC=C1NC2=NC(=NC=C2Cl)NC3=C(C=C(C=C3)N4CCOCC4)OC
Summary of the method: as §1

[4] = compound: CNC(=O)c1ccc(Nc2ncc(C(F)(F)F)c(NCc3nccnc3N(C)S(C)(=O)=O)n2)cc1 [defactinib]
Summary of the method: as §1

[5] = compound: CNc1nc(-c2ccc3c(N)n[nH]c3c2)cc(N2C[C@@H](C(=O)NC3CCCCC3)CC[C@H]2C)n1
Summary of the method: as §1

[6] = compound: COC(=O)N[C@@H](C)CNc1nccc(-c2cn(C(C)C)nc2-c2cc(Cl)cc(NS(C)(=O)=O)c2F)n1 [encorafenib]
Summary of the method: as §1

[7] = compound: COC(=O)[C@H](CCSC)NC(=O)C1=C(C=C(C=C1)NC[C@H](CS)N)C2=CC=CC=C2
Summary of the method: as §1

[8] = compound: COc1cc(Nc2ncc3c(n2)-c2ccc(Cl)cc2C(c2c(F)cccc2OC)=NC3)ccc1C(=O)O [alisertib]
Summary of the method: as §1

[9] = compound: COc1cc2nc(-c3cc(F)ccc3O)nc(N[C@@H]3CNC[C@H]3C(C)(C)O)c2cc1OC
Summary of the method: as §1

[10] = compound: COc1cc2ncnc(Nc3ccc(F)c(Cl)c3)c2cc1OCCCN1CCOCC1 [gefitinib]
Summary of the method: as §1

Measured: log2 fold change

PAK4 (UniProt O96013)
Chain of UniProt O96013 (O96013 whole entry, looked up): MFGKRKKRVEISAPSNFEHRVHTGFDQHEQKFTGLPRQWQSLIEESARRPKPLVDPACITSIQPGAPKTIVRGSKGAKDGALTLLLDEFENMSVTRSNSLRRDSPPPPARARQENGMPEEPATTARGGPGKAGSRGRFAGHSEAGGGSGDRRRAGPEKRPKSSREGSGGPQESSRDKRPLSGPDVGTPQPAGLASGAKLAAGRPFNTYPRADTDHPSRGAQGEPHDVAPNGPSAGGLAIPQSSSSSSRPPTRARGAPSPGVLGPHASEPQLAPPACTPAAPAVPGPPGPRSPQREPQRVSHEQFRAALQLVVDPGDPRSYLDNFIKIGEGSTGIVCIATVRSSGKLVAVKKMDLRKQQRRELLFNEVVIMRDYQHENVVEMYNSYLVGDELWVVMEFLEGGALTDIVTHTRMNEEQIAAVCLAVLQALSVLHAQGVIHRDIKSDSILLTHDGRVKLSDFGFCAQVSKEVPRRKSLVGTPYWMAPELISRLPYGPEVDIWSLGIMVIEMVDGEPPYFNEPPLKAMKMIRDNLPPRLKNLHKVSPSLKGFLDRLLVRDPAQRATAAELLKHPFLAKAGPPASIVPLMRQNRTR
inactive: [1] -0.019 | [2] -0.038 | [3] 0.27 | [4] 0.441 | [5] -0.021 | [6] -0.173 | [7] -0.057 | [8] 0.002 | [9] 0.241 | [10] -0.027

NPLOC4 isoform 2 (UniProt Q8TAT6)
Chain of UniProt Q8TAT6 (Q8TAT6 whole entry, looked up): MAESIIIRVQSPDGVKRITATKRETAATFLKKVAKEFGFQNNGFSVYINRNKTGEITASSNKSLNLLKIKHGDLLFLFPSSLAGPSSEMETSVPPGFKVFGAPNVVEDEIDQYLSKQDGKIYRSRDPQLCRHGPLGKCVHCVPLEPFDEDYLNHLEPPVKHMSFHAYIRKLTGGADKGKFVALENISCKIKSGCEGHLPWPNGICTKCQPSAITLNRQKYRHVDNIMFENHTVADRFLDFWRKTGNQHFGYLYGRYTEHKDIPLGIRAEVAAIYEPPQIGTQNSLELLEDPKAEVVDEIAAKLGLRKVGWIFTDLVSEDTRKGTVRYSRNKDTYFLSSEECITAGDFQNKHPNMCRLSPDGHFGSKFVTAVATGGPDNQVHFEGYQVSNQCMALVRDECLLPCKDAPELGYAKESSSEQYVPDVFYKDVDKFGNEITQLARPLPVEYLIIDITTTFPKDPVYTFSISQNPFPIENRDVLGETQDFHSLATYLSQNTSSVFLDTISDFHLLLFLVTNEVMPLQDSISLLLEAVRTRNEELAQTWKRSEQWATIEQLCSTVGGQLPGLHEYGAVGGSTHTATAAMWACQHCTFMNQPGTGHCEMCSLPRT
inactive: [1] -0.06 | [2] 0.013 | [3] 0.019 | [4] -0.007 | [5] 0.043 | [6] 0.021 | [7] 0.016 | [8] 0.004 | [9] -0.007 | [10] -0.018

NARS2 (UniProt Q96I59)
Chain of UniProt Q96I59 (Q96I59 whole entry, looked up): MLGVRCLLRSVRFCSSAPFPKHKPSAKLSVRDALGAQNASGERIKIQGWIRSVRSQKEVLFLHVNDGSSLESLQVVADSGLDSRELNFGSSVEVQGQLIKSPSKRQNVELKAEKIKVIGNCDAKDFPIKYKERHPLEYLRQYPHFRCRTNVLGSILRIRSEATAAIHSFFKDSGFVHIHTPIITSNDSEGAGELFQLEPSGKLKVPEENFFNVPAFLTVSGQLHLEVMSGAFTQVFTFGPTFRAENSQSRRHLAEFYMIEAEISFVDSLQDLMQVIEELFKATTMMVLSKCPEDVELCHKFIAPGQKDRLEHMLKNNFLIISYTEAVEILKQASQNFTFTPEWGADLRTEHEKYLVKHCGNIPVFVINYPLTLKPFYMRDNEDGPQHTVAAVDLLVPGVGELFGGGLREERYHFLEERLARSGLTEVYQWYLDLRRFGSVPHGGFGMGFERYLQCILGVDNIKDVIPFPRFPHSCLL
inactive: [1] 0.013 | [2] -0.157 | [3] -0.046 | [4] 0.014 | [5] -0.04 | [6] -0.01 | [7] 0.039 | [8] -0.006 | [9] -0.01 | [10] -0.016

OSBPL3 isoform 2 (UniProt Q9H4L5)
inactive: [1] -0.013 | [2] -0.161 | [3] 0.056 | [4] -0.11 | [5] -0.033 | [6] 0.03 | [7] 0.052 | [8] -0.043 | [9] -0.002 | [10] 0.206

OSGEP (UniProt Q9NPF4)
inactive: [1] -0.062 | [2] 0 | [3] -0.047 | [4] 0 | [5] 0.03 | [6] -0.008 | [7] 0.016 | [8] 0.045 | [9] 0.007 | [10] -0.032

NNT (UniProt Q13423)
Chain of UniProt Q13423 (Q13423 whole entry, looked up): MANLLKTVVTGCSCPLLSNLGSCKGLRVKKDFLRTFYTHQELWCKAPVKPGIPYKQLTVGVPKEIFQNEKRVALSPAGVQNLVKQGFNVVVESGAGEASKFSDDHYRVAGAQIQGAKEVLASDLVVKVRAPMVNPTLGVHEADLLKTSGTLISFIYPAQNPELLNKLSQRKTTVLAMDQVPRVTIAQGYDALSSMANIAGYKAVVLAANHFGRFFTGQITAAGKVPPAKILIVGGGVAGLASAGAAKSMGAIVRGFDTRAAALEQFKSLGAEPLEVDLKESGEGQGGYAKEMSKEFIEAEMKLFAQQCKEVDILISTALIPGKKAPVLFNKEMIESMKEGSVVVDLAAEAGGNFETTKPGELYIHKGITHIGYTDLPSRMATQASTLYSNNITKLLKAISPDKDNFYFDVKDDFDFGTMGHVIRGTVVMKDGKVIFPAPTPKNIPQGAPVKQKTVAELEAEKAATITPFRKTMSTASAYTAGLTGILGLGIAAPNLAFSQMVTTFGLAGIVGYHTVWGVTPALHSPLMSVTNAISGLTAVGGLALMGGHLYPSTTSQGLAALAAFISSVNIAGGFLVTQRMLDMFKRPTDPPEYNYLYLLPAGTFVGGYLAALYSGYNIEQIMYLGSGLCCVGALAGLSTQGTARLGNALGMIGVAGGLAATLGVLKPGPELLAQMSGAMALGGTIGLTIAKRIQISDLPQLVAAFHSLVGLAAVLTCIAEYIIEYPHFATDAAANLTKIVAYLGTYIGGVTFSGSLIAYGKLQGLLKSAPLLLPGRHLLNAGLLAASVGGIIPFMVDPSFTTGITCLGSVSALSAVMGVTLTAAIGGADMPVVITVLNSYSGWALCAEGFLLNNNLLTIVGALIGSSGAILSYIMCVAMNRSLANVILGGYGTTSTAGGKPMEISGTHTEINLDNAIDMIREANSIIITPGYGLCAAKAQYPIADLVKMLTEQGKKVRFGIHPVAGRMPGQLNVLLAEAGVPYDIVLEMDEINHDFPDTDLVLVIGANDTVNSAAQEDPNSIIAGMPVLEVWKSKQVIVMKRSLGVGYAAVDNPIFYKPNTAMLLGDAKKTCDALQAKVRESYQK
inactive: [1] 0.006 | [2] 0.035 | [3] 0.021 | [4] -0.005 | [5] -0.04 | [6] -0.018 | [7] -0.017 | [8] -0.001 | [9] 0.021 | [10] 0.012

MSH6 (UniProt P52701)
inactive: [1] -0.021 | [2] -0.17 | [3] 0.009 | [4] 0.012 | [5] -0.032 | [6] 0.019 | [7] 0.105 | [8] 0.003 | [9] -0.011 | [10] -0.023

N6AMT1 (UniProt Q9Y5N5)
Chain of UniProt Q9Y5N5 (Q9Y5N5 whole entry, looked up, one chain of several): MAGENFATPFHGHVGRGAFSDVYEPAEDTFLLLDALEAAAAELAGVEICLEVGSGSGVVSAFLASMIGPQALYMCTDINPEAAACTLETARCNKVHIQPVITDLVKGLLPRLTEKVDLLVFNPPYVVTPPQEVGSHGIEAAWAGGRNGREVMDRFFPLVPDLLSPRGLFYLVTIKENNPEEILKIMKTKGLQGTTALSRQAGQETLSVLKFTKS
active: [4] 0.361
inactive: [1] 0.062 | [2] 0.026 | [3] 0.048 | [5] 0.021 | [6] -0.011 | [7] 0.069 | [8] -0.084 | [9] 0.004 | [10] -0.045

MRPS18A isoform 2 (UniProt Q9NVS2)
inactive: [1] 0.18 | [2] -0.047 | [3] -0.156 | [4] -0.024 | [5] 0.106 | [6] 0.029 | [7] -0.037 | [8] 0.041 | [9] -0.017 | [10] 0.008

NOC2L (UniProt Q9Y3T9)
inactive: [1] -0.009 | [2] -0.066 | [3] 0.043 | [4] 0.121 | [6] 0.048 | [7] -0.02 | [8] 0.01 | [9] 0.06 | [10] -0.03
active: [5] 0.257

MTOR (UniProt P42345)
inactive: [1] -0.054 | [2] -0.118 | [3] -0.038 | [4] 0.01 | [5] -0.025 | [6] 0.016 | [7] 0.014 | [8] 0.006 | [9] 0 | [10] -0.039

NDUFA4 (UniProt O00483)
inactive: [1] 0.022 | [2] 0.055 | [3] 0.054 | [4] 0.143 | [5] 0.004 | [6] 0.028 | [7] 0.009 | [8] 0.055 | [9] -0.079 | [10] -0.133

NUP98 (UniProt P52948)
inactive: [1] -0.019 | [2] -0.117 | [3] 0.029 | [4] 0.031 | [5] 0.047 | [6] 0.064 | [7] -0.04 | [8] 0.01 | [9] 0.017 | [10] 0.011

NR3C1 isoform 3 (UniProt P04150)
inactive: [1] -0.004 | [2] -0.088 | [3] 0.048 | [4] 0.021 | [5] -0.093 | [6] 0.05 | [7] 0.029 | [8] 0.045 | [9] -0.001 | [10] 0.013

PARD3 (UniProt Q8TEW0)
inactive: [1] -0.035 | [2] -0.087 | [3] -0.021 | [4] 0.144 | [5] -0.031 | [6] 0.007 | [7] 0.061 | [8] -0.013 | [10] 0.04
active: [9] 0.438

MTHFD1L (UniProt B7ZM99)
inactive: [1] 0.029 | [2] -0.084 | [3] 0.02 | [4] 0.034 | [5] -0.01 | [6] -0.041 | [7] 0.072 | [8] 0.032 | [9] 0.009 | [10] -0.007

MYH11 isoform 2 (UniProt P35749)
inactive: [1] -0.042 | [2] -0.069 | [3] -0.028 | [4] -0.083 | [5] 0.031 | [6] -0.002 | [7] 0.07 | [8] 0.002 | [9] -0.005 | [10] 0.031

PBK (UniProt Q96KB5)
Chain of UniProt Q96KB5 (Q96KB5 whole entry, looked up): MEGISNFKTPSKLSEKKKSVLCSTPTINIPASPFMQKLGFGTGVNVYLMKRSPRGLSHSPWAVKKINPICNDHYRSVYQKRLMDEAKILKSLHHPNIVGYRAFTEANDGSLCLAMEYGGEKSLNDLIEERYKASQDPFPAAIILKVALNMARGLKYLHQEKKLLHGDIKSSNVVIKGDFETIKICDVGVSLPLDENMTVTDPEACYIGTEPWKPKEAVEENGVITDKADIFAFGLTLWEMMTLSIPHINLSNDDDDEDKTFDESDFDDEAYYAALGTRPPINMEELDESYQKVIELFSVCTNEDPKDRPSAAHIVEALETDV
inactive: [1] 0.013 | [2] -0.041 | [3] -0.001 | [4] -0.004 | [5] -0.015 | [6] -0.011 | [7] 0.099 | [8] -0.013 | [9] -0.003 | [10] -0.023

ORC5 (UniProt O43913)
inactive: [1] 0.001 | [2] -0.163 | [3] 0.001 | [4] 0.062 | [5] -0.008 | [6] 0.049 | [7] 0.165 | [8] -0.004 | [9] 0.006 | [10] -0.011

PAXBP1 (UniProt Q9Y5B6)
Chain of UniProt Q9Y5B6 (Q9Y5B6 whole entry, looked up): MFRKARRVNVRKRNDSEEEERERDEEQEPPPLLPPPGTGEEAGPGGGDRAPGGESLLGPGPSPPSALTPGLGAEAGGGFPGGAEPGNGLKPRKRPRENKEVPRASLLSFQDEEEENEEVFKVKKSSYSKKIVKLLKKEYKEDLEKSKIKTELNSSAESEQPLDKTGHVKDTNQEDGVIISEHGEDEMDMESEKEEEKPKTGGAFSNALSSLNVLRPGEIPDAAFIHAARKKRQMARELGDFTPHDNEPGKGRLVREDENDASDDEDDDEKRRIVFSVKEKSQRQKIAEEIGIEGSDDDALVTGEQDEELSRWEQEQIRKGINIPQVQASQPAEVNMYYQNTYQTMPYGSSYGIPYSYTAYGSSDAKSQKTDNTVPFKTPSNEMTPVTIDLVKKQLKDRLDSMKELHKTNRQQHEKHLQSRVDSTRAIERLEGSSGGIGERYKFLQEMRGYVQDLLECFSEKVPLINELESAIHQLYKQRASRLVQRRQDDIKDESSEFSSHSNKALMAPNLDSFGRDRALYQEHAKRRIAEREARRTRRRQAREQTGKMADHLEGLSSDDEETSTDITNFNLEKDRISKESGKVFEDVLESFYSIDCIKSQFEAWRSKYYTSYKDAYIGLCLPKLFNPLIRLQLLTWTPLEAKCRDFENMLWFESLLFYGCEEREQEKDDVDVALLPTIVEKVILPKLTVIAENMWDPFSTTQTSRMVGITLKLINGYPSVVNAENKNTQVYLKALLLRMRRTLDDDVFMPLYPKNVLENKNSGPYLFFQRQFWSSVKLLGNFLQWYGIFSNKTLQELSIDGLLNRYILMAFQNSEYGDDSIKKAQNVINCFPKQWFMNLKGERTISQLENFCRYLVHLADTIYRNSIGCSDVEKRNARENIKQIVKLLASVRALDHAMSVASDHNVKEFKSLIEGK
active: [7] 0.29
inactive: [1] -0.043 | [2] -0.069 | [3] 0.015 | [4] 0.005 | [5] -0.004 | [6] 0.018 | [8] 0.013 | [9] -0.003 | [10] -0.038

NMRAL1 (UniProt Q9HBL8)
Chain of UniProt Q9HBL8 (Q9HBL8 whole entry, looked up): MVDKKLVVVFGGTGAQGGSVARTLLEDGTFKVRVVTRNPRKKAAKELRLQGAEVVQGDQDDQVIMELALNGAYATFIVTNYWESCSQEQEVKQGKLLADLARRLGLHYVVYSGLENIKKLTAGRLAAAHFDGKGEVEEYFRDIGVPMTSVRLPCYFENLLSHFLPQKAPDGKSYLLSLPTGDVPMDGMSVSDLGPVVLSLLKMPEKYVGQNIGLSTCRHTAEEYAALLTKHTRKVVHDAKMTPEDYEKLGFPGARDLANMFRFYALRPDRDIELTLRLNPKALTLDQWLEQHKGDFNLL
inactive: [1] 0 | [2] 0.036 | [3] -0.044 | [4] -0.003 | [5] 0.026 | [6] -0.003 | [8] 0.021 | [9] 0.001 | [10] -0.002
active: [7] 0.406

NFIC (UniProt P08651)
Chain of UniProt P08651 (P08651 whole entry, looked up): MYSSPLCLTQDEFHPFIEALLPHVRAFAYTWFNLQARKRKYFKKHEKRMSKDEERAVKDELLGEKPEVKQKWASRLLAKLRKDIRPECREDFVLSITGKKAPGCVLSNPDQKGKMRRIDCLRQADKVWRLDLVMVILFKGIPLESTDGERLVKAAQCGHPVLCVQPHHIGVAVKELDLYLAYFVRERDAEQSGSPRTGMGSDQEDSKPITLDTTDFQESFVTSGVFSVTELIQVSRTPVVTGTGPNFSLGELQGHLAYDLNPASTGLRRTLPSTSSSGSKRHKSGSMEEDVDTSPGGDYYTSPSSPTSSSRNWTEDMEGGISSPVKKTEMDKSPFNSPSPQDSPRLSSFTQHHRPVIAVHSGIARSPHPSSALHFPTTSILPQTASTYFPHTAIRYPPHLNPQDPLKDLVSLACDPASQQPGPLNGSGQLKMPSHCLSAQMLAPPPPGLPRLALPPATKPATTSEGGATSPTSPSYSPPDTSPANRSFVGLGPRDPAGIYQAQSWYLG
inactive: [1] -0.103 | [2] -0.104 | [3] 0.078 | [4] -0.153 | [5] -0.048 | [6] 0.121 | [7] -0.025 | [8] 0 | [9] -0.025 | [10] 0.117

PANK1 (UniProt Q8TE04)
inactive: [1] 0.002 | [2] 0.025 | [3] 0.051 | [4] -0.082 | [5] -0.076 | [6] 0.312 | [7] 0.173 | [8] 0.001 | [9] -0.096 | [10] 0.072

NNMT (UniProt P40261)
active: [7] -0.317
inactive: [1] -0.001 | [2] -0.03 | [3] 0 | [4] -0.049 | [5] -0.086 | [6] 0.043 | [8] 0 | [9] 0.009 | [10] 0.004

MYCBP2 (UniProt O75592)
inactive: [1] -0.046 | [2] -0.098 | [3] 0.024 | [4] 0.019 | [5] 0.003 | [6] 0.055 | [7] -0.015 | [8] 0.007 | [9] 0.032 | [10] -0.004

OSBPL6 isoform 5 (UniProt Q9BZF3)
inactive: [1] -0.056 | [2] -0.05 | [3] -0.043 | [4] -0.063 | [5] -0.047 | [6] -0.005 | [7] 0.015 | [8] -0.068 | [9] -0.004 | [10] 0.164

NPTN (UniProt Q9Y639)
inactive: [1] -0.023 | [2] -0.01 | [3] 0 | [4] -0.185 | [5] 0.03 | [6] -0.023 | [7] 0.015 | [8] 0.011 | [9] 0.042 | [10] 0.024
